Reference: PubChem BioAssay (NCATS)
Results filed as inconclusive are left out. Active and inactive are the calls of the source. Unless noted, no rule for the calls is given here.

Tests used:
[1] = qHTS profiling of the MIPE4 collection as inhibitors of Plasmodium falciparum (3D7) proliferation (AID 743344);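 also: scaled between DMSO vehicle wells and 0.29 µM artemisinin as full inhibition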; conditions: P. falciparum 3D7 in erythrocytes, SYBR Green DNA fluorescence, 72 h; at 28.5 µM unless noted
Outline: (§1)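 Parasite DNA was quantified by SYBR Green I fluorescence (ex 485, em 535 nm) after overnight lysis in saponin/Triton buffer at room temperature. Cultures at 0.3% parasitemia and 2.5% hematocrit were first exposed to compound for 72 h at 37 C; signals were normalised to artemisinin (0.29 uM) and vehicle wells.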

[2] = qHTS profiling of the MIPE4 collection as inhibitors of Plasmodium falciparum (DD2) proliferation (AID 743345); conditions: P. falciparum Dd2 in erythrocytes, SYBR Green DNA, 72 h; at 28.5 µM unless noted
Outline: as §1

[3] = qHTS profiling of the MIPE4 collection as inhibitors of Plasmodium falciparum (DD2) proliferation (Rep 2) (AID 743346); conditions: P. falciparum Dd2 in erythrocytes, SYBR Green DNA, 72 h; at 28.5 µM unless noted
Outline: as §1

[4] = qHTS profiling of the MIPE4 collection as inhibitors of Plasmodium falciparum (HB3) proliferation (AID 743347);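 also: plate controls were DMSO vehicle wells for no effect and artemisinin wells for full effect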; conditions: P. falciparum HB3 in erythrocytes, SYBR Green DNA, 72 h; at 28.5 µM unless noted
Outline: as §1

[5] = High-throughput drug toxicity screening in the BPDCN cell line Gen2.2 (AID 1224824); conditions: Gen2.2 BPDCN cells; at 45.8 µM (top of the series) unless noted;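 also: cells exposed to compounds for 48 h before reading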
Outline: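 CellTiter-Glo luminescence read after 48 h compound exposure at 37 C defines viability; percent activity set with DMSO as 100% and bortezomib (9.2 uM final) as 0%. 500 exponentially growing cells per well, RPMI plus 10% FBS.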

[6] = qHTS assay for measurement of the activity of small molecule inhibitors on Zika virus induced Caspase-3 activity in human iPSC derived neural progenitor cells (hNPCs) (AID 1224857; active = well fitted curve in the direction sought with a large enough effect; an effect the other way counts as inactive or inconclusive; also: % of control where 0% means no effect; nearly all actives have a fitted effect of over 65% in size)
Outline: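 Caspase-3/7 induction by a 6-hour ZIKV infection was quantified with a luminescent Caspase-Glo 3/7 reagent incubated 30 minutes at room temperature. Compounds were preincubated with hNPCs for 1 hour; inhibition was calculated against uninfected and infected control wells.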

[7] = qHTS assay for measurement of the activity of small molecule inhibitors on Zika virus induced Caspase-3 activity in human astrocytoma cells (AID 1224859; active = well fitted curve in the direction sought with a large enough effect; an effect the other way counts as inactive or inconclusive;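 also: plate controls were ZIKV-infected untreated cells for no effect and uninfected cells for full effect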)
Outline: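 In SNB-19 cells plated at 250 cells/well and grown 16-20 h, compounds were applied 1 h before ZIKV (2 FFU/cell). Six hours later caspase-3/7 luminescence was recorded.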

[8] = qHTS Screen of the MIPE 4.0 Collection Against Ewings Sarcoma (TC71) (AID 1259253; active = well fitted curve in the direction sought with a large enough effect; an effect the other way counts as inactive or inconclusive; also: potency is read from the fitted curve at half-maximal effect; nearly all actives have a fitted effect of over 40% in size)
Outline: (§2)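 Cells plated in serum-containing RPMI (5% FBS) and treated with compound dilutions for 48 h. Readout luminescent viability; normalization relied on vehicle (no inhibition) and media-only columns (full inhibition).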

[9] = qHTS Screen of the MIPE 4.0 Collection Against Ewings Sarcoma (TC32) (AID 1259256; active = well fitted curve in the direction sought with a large enough effect; an effect the other way counts as inactive or inconclusive; also: nearly all actives have a fitted effect of over 45% in size; also: potency is read from the fitted curve at half-maximal effect)
Outline: as §2

[10] = qHTS Screen of the MIPE 4.0 Collection Against Ewings Sarcoma (RDES) (AID 1259252; active = well fitted curve in the direction sought with a large enough effect; an effect the other way counts as inactive or inconclusive; also: nearly all actives have a fitted effect of over 35% in size; also: potency is read from the fitted curve at half-maximal effect)
Outline: as §2

[11] = qHTS Screen of the MIPE 4.0 Collection Against Ewings Sarcoma (EW8) (AID 1259255; active = well fitted curve in the direction sought with a large enough effect; an effect the other way counts as inactive or inconclusive; also: nearly all actives have a fitted effect of over 35% in size; also: potency is read from the fitted curve at half-maximal effect;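 as to viability: 100% = DMSO-treated cells and 0% = medium-only wells without cells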)
Outline: as §2

[12] = qHTS assay to identify small molecule inhibitors of chordoma cells - UCH-2 (AID 1259356; active = well fitted curve in the direction sought with a large enough effect; an effect the other way counts as inactive or inconclusive; also: % is scaled to controls: 0 for no effect and ±100 for the full control effect)
[13] = qHTS profiling for inhibitors of Plasmodium falciparum (HB3) proliferation (AID 743324; active = well fitted curve in the direction sought with a large enough effect; an effect the other way counts as inactive or inconclusive;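 also: 100% = DMSO vehicle wells and 0% = artemisinin-treated control wells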); conditions: Plasmodium falciparum HB3 blood-stage proliferation; at 28.7 µM (top of the series) unless noted
Outline: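 SYBR Green fluorescence (485 ex/535 em) of lysed cultures, incubated overnight at room temperature in the dark, quantifies parasite DNA. Infected erythrocytes at 0.3% parasitemia and 2.5% hematocrit were exposed 72 h; values normalized to DMSO and 0.29 uM artemisinin controls.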

SMILES | parasite growth, % of DMSO control [1] | parasite growth remaining, % of DMSO control (lower = more inhibition) [2] | parasite growth, % of control (lower = inhibition) [3] | growth, % of control [4] | cell viability, % of control (lower = more cytotoxic) [5] | Potency [6] | Potency [7] | Potency [8] | Potency [9] | Potency [10] | Potency [11] | outcome [12] | remaining proliferation (% of control), lower = more inhibition [13]
CCOC(=O)[C@H]1O[C@H]1C(=O)N[C@@H](CC(C)C)C(=O)NCCC(C)C | 15.6% | 12.9% | 15.6% | 4.47% | 74.8% | inactive | inactive | 2.96 µM (active) | 18.7 µM (active) | – | – | – | –
Fc1ccc(C(c2ccc(F)cc2)N2CCN(CC=Cc3ccccc3)CC2)cc1 | 6.36% | 14.4% | 44.1% | 5.16% | 18.7% | inactive | inactive | – | – | inactive | 16.6 µM (active) | inactive | –
COc1cc2ncnc(Nc3cc(Br)c(O)c(Br)c3)c2cc1OC | 10.7% | 54.4% | 43.2% | 5.25% | 15.7% | inactive | inactive | 0.059 µM (active) | 0.418 µM (active) | 0.0418 µM (active) | – | – | –
C[C@@H](O)[C@H]1C(=O)N2C(C(=O)OCOC(=O)C(C)(C)C)=C(SC3CN(C4=NCCS4)C3)[C@H](C)[C@H]12 | 66% | 99.9% | 107% | 104% | 58.2% | inactive | inactive | – | – | – | – | – | –
CC(C)c1c(C(=O)Nc2ccccc2)c(-c2ccccc2)c(-c2ccc(F)cc2)n1CC[C@H](O)C[C@@H](O)CC(=O)O | 7.03% | 82.2% | 17.6% | 4.89% | 41.5% | inactive | inactive | 14.8 µM (active) | 3.72 µM (active) | – | 23.5 µM (active) | – | –
CNC(=O)[C@H](Cc1ccccc1)NC(=O)[C@H](CC(C)C)[C@H](CSc1cccs1)C(=O)NO | 4.98% | 8.14% | 11.7% | 4.59% | 63.4% | inactive | inactive | 5.9 µM (active) | inactive | – | inactive | – | –
COc1cc(F)c(C(C)C)cc1-c1ccc(C(F)(F)F)cc1CN1C(=O)O[C@H](c2cc(C(F)(F)F)cc(C(F)(F)F)c2)[C@@H]1C | 6.82% | 9.07% | 31.9% | 9.46% | 115% | inactive | inactive | 16.6 µM (active) | – | inactive | inactive | – | –
CCC[C@@H](NC(=O)[C@@H]1[C@H]2CCC[C@@H]2CN1C(=O)[C@@H](NC(=O)[C@@H](NC(=O)c1cnccn1)C1CCCCC1)C(C)(C)C)C(=O)C(=O)NC1CC1 | 9.1% | 61.2% | 19.9% | 10.3% | 48.1% | inactive | inactive | – | – | – | 16.6 µM (active) | – | –
CCc1cc(-c2n[nH]c(C)c2-c2ccc3c(c2)OCCO3)c(O)cc1O | 49.4% | 57.9% | 31.5% | 39.1% | 7.68% | inactive | inactive | 8.33 µM (active) | 4.18 µM (active) | 9.35 µM (active) | – | – | 74.6%
CC1(C)CC(=O)c2c(C(F)(F)F)nn(-c3ccc(C(N)=O)c(NC4CCC(O)CC4)c3)c2C1 (stereo not drawn) | 5.39% | 8.63% | 13% | 3.53% | 8.13% | inactive | inactive | 0.0935 µM (active) | 0.0833 µM (active) | – | 0.148 µM (active) | – | –
NCc1c[nH]c(=S)n1[C@H]1CCc2c(F)cc(F)cc2C1 | 15.7% | 12.9% | 13.8% | 4.48% | 61.4% | inactive | inactive | – | 23.5 µM (active) | – | 23.5 µM (active) | – | –
CCN(CCO)CCCOc1ccc2c(Nc3cc(CC(=O)Nc4cccc(F)c4)[nH]n3)ncnc2c1 | 9.18% | 11.6% | 17.8% | 6.77% | 90.4% | inactive | inactive | 0.166 µM (active) | 0.059 µM (active) | – | 0.0833 µM (active) | – | –
COc1ccc(-c2ccc3ncc4c(c3c2)n(-c2ccc(N3CCNCC3)c(C(F)(F)F)c2)c(=O)n4C)cn1 | 7.25% | 6.37% | 9.13% | 3.39% | 0.968% | inactive | inactive | 0.0059 µM (active) | – | 0.0469 µM (active) | – | – | –
CC(=O)OCC(=O)[C@@]1(O)CC[C@H]2[C@@H]3CCC4=CC(=O)C=C[C@]4(C)[C@@H]3[C@@H](O)C[C@@]21C | 77.8% | 102% | 81.3% | 80.7% | 165% | inactive | inactive | 9.35 µM (active) | – | inactive | inactive | – | –
